# Assay results published in PubChem BioAssay (NCATS).
# Values without a mark were called inactive. Records with an inconclusive call do not appear. Active and inactive are the calls of the source. Unless noted, calls follow the shape of the dose curve; as a rule, active = well fitted curve in the direction sought with a large enough effect; inconclusive = small, poorly fitted or top-dose-only effect, or another doubt; inactive = no such curve, though single readings can be large; an effect the other way counts as inactive or inconclusive.
# How the values were obtained:
# [1] = molecular target: Lysosomal acid glucosylceramidase (Homo sapiens) (UniProt P04062); assay: Glucocerebrosidase-p2 (AID 348; in the data active = potency below about 10 µM; also: potency is read from the fitted curve at half-maximal effect); settings: purified GBA, blue fluorogenic substrate, 40 min
# Sequence of Lysosomal acid glucosylceramidase (Homo sapiens) (P04062 whole entry, looked up): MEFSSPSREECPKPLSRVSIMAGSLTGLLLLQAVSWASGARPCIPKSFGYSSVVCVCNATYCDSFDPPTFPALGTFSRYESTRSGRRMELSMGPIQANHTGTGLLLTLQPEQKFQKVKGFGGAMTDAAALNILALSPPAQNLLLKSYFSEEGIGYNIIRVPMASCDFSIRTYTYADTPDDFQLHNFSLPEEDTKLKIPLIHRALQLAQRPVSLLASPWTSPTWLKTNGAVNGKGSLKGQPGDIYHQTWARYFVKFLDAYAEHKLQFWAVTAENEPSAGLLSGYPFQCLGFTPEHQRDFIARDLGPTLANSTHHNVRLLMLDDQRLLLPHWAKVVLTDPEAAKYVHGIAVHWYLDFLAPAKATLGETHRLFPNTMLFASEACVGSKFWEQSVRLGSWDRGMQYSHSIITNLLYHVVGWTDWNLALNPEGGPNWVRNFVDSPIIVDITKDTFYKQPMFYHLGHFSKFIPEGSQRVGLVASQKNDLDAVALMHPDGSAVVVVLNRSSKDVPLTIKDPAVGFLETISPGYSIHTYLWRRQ
# In short: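 Compounds titrated from 0.6 nM upwards against 0.2 nM enzyme in pH 5.9 citric acid/KH2PO4, taurocholate, tween-20; blue fluorogenic substrate 80 uM, 40 min room temperature, stopped and read Ex 365/Em 440 for AC50.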
# [2] = AP1 Signaling Pathway (AID 357; active = well fitted curve in either direction with a large enough effect, not every such curve was filed as active;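 also: ME-180 reporter cells stimulated with EGF at its EC50 level; % is scaled to controls: 0 for no effect and ±100 for the full control effect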); settings: ME-180 AP-1-bla reporter, EGF-induced, beta-lactamase ratio, 5 h; at 7.69 µM (top of the series) unless noted
# In short: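 AP-1-bla ME-180 cells, Opti-MEM + 0.5% dialyzed FBS, plated overnight 37 °C. Cpd titration + EC50 EGF, 5 h 37 °C. CCF4 2.5 h RT; ex 405, em 460/530 ratio → %activity, AC50.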
# [3] = molecular target: Cytochrome P450 1A2 (Homo sapiens) (UniProt P05177); assay: p450-cyp1a2 (AID 410; calls by dose curve; also: potency is read from the fitted curve at half-maximal effect); settings: recombinant CYP1A2, luciferin-ME demethylation, luminescence; series mostly up to 57 µM
# Sequence of Cytochrome P450 1A2 (Homo sapiens) (P05177 whole entry, looked up): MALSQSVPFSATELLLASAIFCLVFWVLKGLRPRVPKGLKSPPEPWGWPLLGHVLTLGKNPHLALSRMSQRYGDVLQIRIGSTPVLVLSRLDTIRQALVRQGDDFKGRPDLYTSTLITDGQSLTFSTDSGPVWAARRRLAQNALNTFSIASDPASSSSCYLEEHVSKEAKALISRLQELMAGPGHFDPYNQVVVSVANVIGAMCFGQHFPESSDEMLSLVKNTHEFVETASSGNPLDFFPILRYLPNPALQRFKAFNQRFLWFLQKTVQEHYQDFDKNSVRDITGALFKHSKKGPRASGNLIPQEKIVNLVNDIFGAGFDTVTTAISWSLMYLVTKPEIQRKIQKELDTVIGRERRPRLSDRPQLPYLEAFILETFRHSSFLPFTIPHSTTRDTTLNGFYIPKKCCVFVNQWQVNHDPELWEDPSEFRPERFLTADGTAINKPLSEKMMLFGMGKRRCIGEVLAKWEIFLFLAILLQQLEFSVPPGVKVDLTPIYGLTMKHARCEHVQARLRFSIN
# In short: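 20nM CYP1A2 with 100uM Luciferin-ME (at Km) in 100mM KPO4; compound preincubated 10 min, NADPH regeneration added, 60 min at room temperature. Luciferin quantified by luminescence after detection reagent; normalized to 57 uM furafylline.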
# [4] = NFAT Signaling Pathway (AID 444; active = well fitted curve in either direction with a large enough effect, not every such curve was filed as active;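 also: carbachol stimulus at about its EC50 of 1 µM final; % is scaled to controls: 0 for no effect and ±100 for the full control effect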); settings: Jurkat NFAT-bla M1, carbachol, beta-lactamase ratio, 5 h; at 7.69 µM (top of the series) unless noted
# In short: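 Read-out: CCF4 FRET ratio (460 nm/530 nm) after 1 h RT dye loading, used for %activity and AC50 from titration series. Cells: Jurkat NFAT-β-lactamase/M1 line, treated with compound plus 1 uM carbachol for 5 h, 37 °C.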
# [5] = Stat Signaling Pathway (AID 446; active = well fitted curve in either direction with a large enough effect, not every such curve was filed as active;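 also: ME-180 cervical cancer cells given 40 pM IL-6 alongside compound; SIE-controlled beta-lactamase reporter measured as 460/530 nm FRET emission ratio; % is scaled to controls: 0 for no effect and ±100 for the full control effect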); settings: ME-180 SIE beta-lactamase reporter, IL-6 stimulated, 5 h; at 7.69 µM (top of the series) unless noted
# In short: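 ME-180 SIE-bla cells; overnight plating; cpd + IL-6 40 pM, 5 h, 37 C; LiveBLAzer 2.5 h RT; 460/530 nm emission ratio. Normalized to 300 pM IL-6 and 125 nM JAK inhibitor controls.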
# [6] = molecular target: Glucocorticoid receptor (Homo sapiens) (UniProt P04150); assay: GR-GFP Redistribution (AID 450;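 active = compounds whose dose series gives a full or clear partial fitted curve of increased nuclear translocation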; also: potency is read from the fitted curve at half-maximal effect); settings: U2OS GR-GFP nuclear translocation, laser cytometry, 2 h
# Sequence of Glucocorticoid receptor (Homo sapiens) (P04150 whole entry, looked up, the tested form may be a part): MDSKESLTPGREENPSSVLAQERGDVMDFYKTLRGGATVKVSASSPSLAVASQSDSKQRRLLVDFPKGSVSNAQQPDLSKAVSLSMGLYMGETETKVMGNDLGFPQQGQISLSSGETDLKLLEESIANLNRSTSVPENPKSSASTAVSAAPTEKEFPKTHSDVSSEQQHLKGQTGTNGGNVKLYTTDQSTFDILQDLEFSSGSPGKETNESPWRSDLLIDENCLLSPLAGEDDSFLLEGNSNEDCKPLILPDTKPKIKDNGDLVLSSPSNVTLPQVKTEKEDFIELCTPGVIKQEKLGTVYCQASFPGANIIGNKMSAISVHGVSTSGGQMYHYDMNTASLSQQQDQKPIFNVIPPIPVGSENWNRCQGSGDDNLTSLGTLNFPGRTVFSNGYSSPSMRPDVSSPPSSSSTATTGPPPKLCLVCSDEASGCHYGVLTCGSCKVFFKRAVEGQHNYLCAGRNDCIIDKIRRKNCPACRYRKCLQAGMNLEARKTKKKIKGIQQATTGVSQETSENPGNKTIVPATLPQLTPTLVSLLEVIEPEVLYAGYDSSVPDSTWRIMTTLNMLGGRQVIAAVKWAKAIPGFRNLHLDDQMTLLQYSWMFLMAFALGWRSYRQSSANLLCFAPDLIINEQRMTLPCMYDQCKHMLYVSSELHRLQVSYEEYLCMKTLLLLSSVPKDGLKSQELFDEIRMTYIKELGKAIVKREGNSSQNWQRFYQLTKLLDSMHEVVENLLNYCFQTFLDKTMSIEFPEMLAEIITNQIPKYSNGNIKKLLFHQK
# [7] = molecular target: Glucocorticoid receptor (Homo sapiens) (UniProt P04150); assay: GR-EFC Redistribution (AID 451; calls by dose curve; also: potency is read from the fitted curve at half-maximal effect); settings: CHO-K1 GR-EFC translocation, beta-gal luminescence, 2 h
# In short: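 Translocation of GR-ED fusion to nuclear EA restores b-gal, read by luminescence after 1 h room-temperature detection. Engineered CHO-K1 biosensor cells, 1,000/well, exposed 2 h at 37 C to titrations up to 46 uM final.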
# [8] = molecular target: Mitogen-activated protein kinase 10 (Mus musculus) (UniProt Q61831); assay: JNK3 AlphaScreen Assay (AID 530; active = well fitted curve in either direction with a large enough effect, not every such curve was filed as active;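 also: kinase came from lysate of stimulated human HepG2 cells; signal reports phosphorylation of biotinylated GST-cJun 1-79 at Ser73 with 10 µM ATP; % is scaled to controls: 0 for no effect and ±100 for the full control effect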); settings: JNK3 lysate, c-Jun phosphorylation; series mostly up to 57.1 µM
# In short: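 Compound titrations were preincubated 15 minutes at room temperature with substrate, antibody and pre-activated JNK3-containing HepG2 lysate. Reactions were started with 10 uM ATP and stopped with EDTA-containing bead buffer for AlphaScreen detection.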
# [9] = molecular target: 3',5'-cyclic-AMP phosphodiesterase 4B (Homo sapiens) (UniProt Q07343); assay: qHTS Assay for Inhibitors of PDE-IV (AID 607; active = well fitted activation curve with a large enough effect in the main read-out, with a control signal flat, not every such curve was filed as active; also: % of control where 0% means no effect); settings: HEK293 ACTOne CNG channel cells, membrane potential fluorescence; series mostly up to 22.9 µM
# Sequence of 3',5'-cyclic-AMP phosphodiesterase 4B (Homo sapiens) (Q07343 whole entry, looked up): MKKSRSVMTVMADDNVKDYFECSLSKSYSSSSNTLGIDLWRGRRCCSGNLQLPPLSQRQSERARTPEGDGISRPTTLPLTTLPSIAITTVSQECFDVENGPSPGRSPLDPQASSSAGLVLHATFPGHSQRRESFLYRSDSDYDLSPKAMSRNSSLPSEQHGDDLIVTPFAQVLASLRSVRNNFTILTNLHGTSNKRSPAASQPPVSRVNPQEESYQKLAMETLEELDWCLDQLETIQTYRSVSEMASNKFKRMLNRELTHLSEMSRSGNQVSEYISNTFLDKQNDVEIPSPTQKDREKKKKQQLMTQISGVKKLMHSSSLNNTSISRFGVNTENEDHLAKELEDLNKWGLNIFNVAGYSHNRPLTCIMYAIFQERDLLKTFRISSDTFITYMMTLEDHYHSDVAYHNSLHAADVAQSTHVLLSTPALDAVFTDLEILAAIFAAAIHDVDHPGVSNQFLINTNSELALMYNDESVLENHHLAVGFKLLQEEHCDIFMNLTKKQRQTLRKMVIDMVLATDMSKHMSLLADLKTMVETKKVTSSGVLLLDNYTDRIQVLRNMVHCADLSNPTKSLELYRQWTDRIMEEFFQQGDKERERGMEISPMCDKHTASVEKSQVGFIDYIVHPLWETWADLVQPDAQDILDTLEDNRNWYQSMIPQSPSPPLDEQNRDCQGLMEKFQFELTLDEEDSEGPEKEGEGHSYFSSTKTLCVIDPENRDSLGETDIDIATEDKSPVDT
# In short: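 ACTOne HEK293 cells carry a modified cAMP-gated CNG channel and express endogenous PDE4; plated 1000 cells/well, compounds up to 22.9 uM final. Membrane-potential dye fluorescence (ex 535/em 590) was read; parental cells received 10 uM forskolin + 100 uM RO 20-1724.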
# [10] = molecular target: Cytochrome P450 3A4 (Homo sapiens) (UniProt P08684); assay: qHTS Assay for Activators of Cytochrome P450 3A4 (AID 885); settings: recombinant CYP3A4, Luciferin-PPXE luminescence, 60 min; series mostly up to 57.1 µM; also: nearly all actives have a fitted effect of over 65% in size
# Sequence of Cytochrome P450 3A4 (Homo sapiens) (P08684 whole entry, looked up): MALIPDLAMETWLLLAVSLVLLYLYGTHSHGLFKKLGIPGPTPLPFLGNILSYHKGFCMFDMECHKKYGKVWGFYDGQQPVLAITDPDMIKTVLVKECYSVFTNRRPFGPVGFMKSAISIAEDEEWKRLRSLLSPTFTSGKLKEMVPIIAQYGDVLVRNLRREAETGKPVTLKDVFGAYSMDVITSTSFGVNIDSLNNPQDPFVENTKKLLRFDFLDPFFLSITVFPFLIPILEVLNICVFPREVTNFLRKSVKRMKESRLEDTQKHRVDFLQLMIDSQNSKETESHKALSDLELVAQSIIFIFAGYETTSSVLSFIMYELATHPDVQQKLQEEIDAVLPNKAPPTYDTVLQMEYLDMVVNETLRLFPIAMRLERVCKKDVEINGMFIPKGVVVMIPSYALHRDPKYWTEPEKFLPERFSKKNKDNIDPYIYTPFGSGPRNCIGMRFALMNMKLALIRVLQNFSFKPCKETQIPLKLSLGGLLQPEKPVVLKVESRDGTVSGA
# In short: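 20nM CYP3A4 + 25uM Luciferin-PPXE (=KM), 200mM KPO4; cpd 10 min RT; NADPH regen, 60 min RT; stop w/ detection buffer, 20 min; luminescence. Normalized to 57 uM ketoconazole.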
# [11] = molecular target: Cytochrome P450 2C19 (Homo sapiens) (UniProt P33261); assay: qHTS Assay for Inhibitors and Substrates of Cytochrome P450 2C19 (AID 899); settings: recombinant CYP2C19, luciferin-H EGE luminescence; series mostly up to 57.1 µM; also: potency is read from the fitted curve at half-maximal effect; nearly all actives have a fitted effect of over 60% in size
# Sequence of Cytochrome P450 2C19 (Homo sapiens) (P33261 whole entry, looked up): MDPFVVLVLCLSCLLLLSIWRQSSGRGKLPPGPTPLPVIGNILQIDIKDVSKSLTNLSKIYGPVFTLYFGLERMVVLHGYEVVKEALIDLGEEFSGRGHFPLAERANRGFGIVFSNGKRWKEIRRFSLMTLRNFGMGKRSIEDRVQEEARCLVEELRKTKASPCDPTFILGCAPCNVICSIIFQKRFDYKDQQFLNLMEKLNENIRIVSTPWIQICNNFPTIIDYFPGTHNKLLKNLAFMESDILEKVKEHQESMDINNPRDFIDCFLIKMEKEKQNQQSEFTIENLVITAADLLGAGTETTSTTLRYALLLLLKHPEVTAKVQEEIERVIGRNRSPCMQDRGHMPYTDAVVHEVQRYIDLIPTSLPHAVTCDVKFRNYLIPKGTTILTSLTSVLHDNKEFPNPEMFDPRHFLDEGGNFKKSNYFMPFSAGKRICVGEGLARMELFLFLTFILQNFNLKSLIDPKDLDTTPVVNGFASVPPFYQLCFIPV
# In short: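 Luminescence readout of luciferin formed from 10uM Luciferin-H EGE (KM level) by 5 nM CYP2C19 in 50mM KPO4. 60 min NADPH-driven reaction at 37C after 10 min compound preincubation; data scaled to 57uM ketoconazole inhibition.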
# [12] = qHTS Assay for Identification of Small Molecule Agonists for Hypoxia Response Element Signaling Pathway (AID 914; active = well fitted activation curve with a large enough effect in the signal ratio, with a control signal flat, not every such curve was filed as active; the % refers to the signal ratio; also: % of control where 0% means no effect); settings: ME-180 (cervical carcinoma) HRE-bla reporter, beta-lactamase ratio, CoCl2, 17 h; activation: stronger effect = higher value
# In short: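 Read-out: CCF4 FRET ratio of 460nm to 530nm emission (excitation 405nm) after 2.5 hours at room temperature, taken from HRE-bla ME-180 cells that had been exposed to compound and EC50 CoCl2 for 17 hours.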
# [13] = molecular target: Dual specificity protein kinase CLK4 (Homo sapiens) (UniProt Q9HAZ1); assay: qHTS Assay for Inhibitors of CDC-like Kinase 4 (ADP-FP Assay) (AID 1795); settings: Transcreener ADP fluorescence polarization; series mostly up to 50 µM;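 also: recombinant human CLK4 phosphorylating RS repeat peptide at 1 µM ATP; % is scaled to controls: 0 for no effect and ±100 for the full control effect; nearly all actives have a fitted effect of over 60% in size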
# Sequence of Dual specificity protein kinase CLK4 (Homo sapiens) (Q9HAZ1 whole entry, looked up): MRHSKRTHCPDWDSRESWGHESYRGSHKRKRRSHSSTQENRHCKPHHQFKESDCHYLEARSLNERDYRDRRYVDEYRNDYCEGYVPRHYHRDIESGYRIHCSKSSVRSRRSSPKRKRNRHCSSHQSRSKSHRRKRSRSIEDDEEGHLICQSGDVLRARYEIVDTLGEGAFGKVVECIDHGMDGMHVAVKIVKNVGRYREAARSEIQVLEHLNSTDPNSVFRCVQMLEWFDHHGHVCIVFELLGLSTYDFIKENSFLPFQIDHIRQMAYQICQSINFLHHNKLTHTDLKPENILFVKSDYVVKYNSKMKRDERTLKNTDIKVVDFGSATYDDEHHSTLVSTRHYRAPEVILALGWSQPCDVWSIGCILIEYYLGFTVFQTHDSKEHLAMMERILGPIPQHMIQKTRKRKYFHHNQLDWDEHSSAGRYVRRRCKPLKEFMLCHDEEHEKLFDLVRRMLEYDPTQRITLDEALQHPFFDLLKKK
# In short: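 Inhibition of ADP formation by 6.25 nM Clk4 is measured using 1 uM ATP and 100 uM RS repeat peptide over one hour. Produced ADP displaces a fluorescent tracer from antibody, lowering polarization.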
# [14] = Primary qHTS for small molecule stabilizers of the endoplasmic reticulum resident proteome: Secreted ER Calcium Modulated Protein (SERCaMP) assay (AID 1508630); settings: SH-SY5Y GLuc-SERCaMP (Gaussia luciferase released on ER calcium loss) secretion, thapsigargin, luminescence; series mostly up to 38.4 µM; also: % is scaled to controls: 0 for no effect and ±100 for the full control effect
# In short: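 GLuc-SERCaMP-expressing SH-SY5Y cells, pretreated 16 h with compound, are challenged with thapsigargin to empty ER calcium stores; after 4 h, coelenterazine is added directly to the medium and luminescence is imaged.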
# [15] = molecular target: Ubiquitin carboxyl-terminal hydrolase 1 (Homo sapiens) (UniProt O94782); assay: Inhibitors of USP1/UAF1: Pilot qHTS (AID 504865); settings: purified USP1/UAF1, Ub-rhodamine cleavage fluorescence; series mostly up to 54.9 µM;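 also: rhodamine fluorescence freed from ubiquitin-rhodamine substrate followed over time; top concentration of the series differs between compounds; % is scaled to controls: 0 for no effect and ±100 for the full control effect; nearly all actives have a fitted effect of over 35% in size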
# Sequence of Ubiquitin carboxyl-terminal hydrolase 1 (Homo sapiens) (O94782 whole entry, looked up): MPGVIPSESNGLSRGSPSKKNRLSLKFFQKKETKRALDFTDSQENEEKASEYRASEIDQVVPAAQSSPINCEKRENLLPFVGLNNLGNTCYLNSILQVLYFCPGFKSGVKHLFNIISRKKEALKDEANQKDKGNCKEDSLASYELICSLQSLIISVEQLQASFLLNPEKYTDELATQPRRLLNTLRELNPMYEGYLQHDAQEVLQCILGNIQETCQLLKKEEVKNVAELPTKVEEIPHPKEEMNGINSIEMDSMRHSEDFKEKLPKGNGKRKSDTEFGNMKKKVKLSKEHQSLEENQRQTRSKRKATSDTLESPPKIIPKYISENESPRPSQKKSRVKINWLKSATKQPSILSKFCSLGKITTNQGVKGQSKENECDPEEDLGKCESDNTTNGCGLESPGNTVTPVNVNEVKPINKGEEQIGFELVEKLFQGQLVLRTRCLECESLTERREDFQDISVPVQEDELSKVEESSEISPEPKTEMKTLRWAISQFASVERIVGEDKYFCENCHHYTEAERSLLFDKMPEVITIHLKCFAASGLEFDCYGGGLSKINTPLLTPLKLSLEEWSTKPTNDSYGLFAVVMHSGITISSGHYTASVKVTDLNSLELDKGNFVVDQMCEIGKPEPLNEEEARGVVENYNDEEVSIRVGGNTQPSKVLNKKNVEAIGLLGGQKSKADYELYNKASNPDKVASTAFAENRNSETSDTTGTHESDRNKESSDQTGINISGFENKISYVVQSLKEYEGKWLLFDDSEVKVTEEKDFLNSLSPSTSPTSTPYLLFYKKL
# In short: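 Kinetic fluorescence assay: 1nM USP1/UAF1, 15 min compound preincubation, then 150nM Ub-Rho; 480/540 nm.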
# [16] = molecular target: Cytochrome P450 3A4 (Homo sapiens) (UniProt P08684); assay: qHTS Assay for Inhibitors and Substrates of Cytochrome P450 3A4 (AID 884); settings: recombinant CYP3A4, Luciferin-PPXE luminescence; series mostly up to 57.1 µM; also: potency is read from the fitted curve at half-maximal effect; nearly all actives have a fitted effect of over 50% in size
# In short: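 20 nM human CYP3A4 with 25 uM Luciferin-PPXE (at KM) in 200 mM KPO4, preincubated 10 min with compound; NADPH regeneration started a 60 min RT reaction. Luciferin detected by luminescence, normalized to 57 uM ketoconazole as full inhibition.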
# [17] = molecular target: Cytochrome P450 2D6 (Homo sapiens) (UniProt P10635); assay: qHTS Assay for Inhibitors and Substrates of Cytochrome P450 2D6 (AID 891); settings: recombinant CYP2D6, luciferin-ME EGE luminescence; series mostly up to 57.1 µM; also: potency is read from the fitted curve at half-maximal effect; nearly all actives have a fitted effect of over 60% in size
# In short: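 Human CYP2D6 (5 nM) with 30 uM Luciferin-ME EGE (at Km) in 100 mM KPO4, compound preincubated 10 min, then NADPH regeneration system for 60 min at room temperature. Luciferin read by luminescence; normalized to 1.43 uM quinidine.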
Compound,Potency [1] [µM],"activity change, negative = inhibition [2] [%]",Potency [3],"activity change, negative = inhibition [4] [%]","activity, negative = inhibition [5] [%]",Potency [6] [µM],Potency [7] [µM],Potency [8],Potency [9],Potency [10],Potency [11],activation [12] [%],Potency [13],outcome [14],Potency [15],Potency [16],Potency [17]
Cc1noc(C)c1-c1nccc(Nc2ccc(F)cc2)n1,> 11.4,-22.4,0.398 µM (active),-10.5,1.44,> 46,> 46,inactive,inactive,inactive,3.98 µM (active),21.5,inactive,inactive,–,–,–
c1ccc(CNc2nc(-c3ccoc3)nc3ccccc23)cc1,> 2.29,-9.34,0.631 µM (active),-7.24,12.7,> 46,> 46,inactive,–,inactive,–,–,inactive,inactive,inactive,–,–
CN(Cc1ccco1)c1cc(-c2cccnc2)ncn1,> 11.4,11.4,0.316 µM (active),-0.973,–,> 46,> 46,inactive,inactive,inactive,–,–,inactive,inactive,inactive,3.16 µM (active),–
COc1ccc(CNc2ncncc2-c2cccc(NS(C)(=O)=O)c2)c(OC)c1,> 2.29,-14.5,15.8 µM (active),–,17.9,> 46,> 46,inactive,inactive,inactive,–,–,inactive,inactive,inactive,0.251 µM (active),–
CC(=O)NCCNc1nc(-c2cccc(NS(C)(=O)=O)c2)nc2ccccc12,> 11.4,-17.6,15.8 µM (active),-1.12,-3.86,> 46,> 46,inactive,inactive,inactive,–,–,inactive,inactive,inactive,–,–
COc1ccccc1-c1cc(Nc2ccn[nH]2)ncn1,> 11.4,-9.99,0.631 µM (active),2.51,6.94,> 46,> 46,inactive,–,inactive,6.31 µM (active),–,inactive,inactive,inactive,3.98 µM (active),–
N#Cc1ccccc1-c1ccc2ncnc(NCCN3CCOCC3)c2c1,> 11.4,1.67,10 µM (active),–,0.199,> 46,> 46,inactive,inactive,inactive,–,–,inactive,inactive,inactive,–,–
Cn1cc(-c2nc3cncnc3n(C3CC3)c2=O)c2ccccc21,> 11.4,-14.5,0.2 µM (active),9.91,-6.67,> 9.22,> 46,inactive,inactive,inactive,–,–,inactive,inactive,inactive,–,–
COc1ccc(CNc2ccnc(-c3cccnc3)n2)c(OC)c1,> 11.4,-5.2,0.316 µM (active),-0.132,-2.65,> 46,> 46,–,inactive,inactive,2 µM (active),–,inactive,inactive,inactive,0.631 µM (active),–
COc1cccc(-c2cncnc2NCc2cccnc2)c1,> 11.4,-6.26,0.794 µM (active),–,3.03,> 46,> 46,inactive,inactive,inactive,0.316 µM (active),–,inactive,inactive,inactive,1.26 µM (active),–
c1ccc(CNc2ccnc(-c3cccnc3)n2)cc1,> 11.4,-10.3,0.251 µM (active),7.79,–,> 46,> 46,inactive,–,inactive,2.51 µM (active),–,inactive,inactive,inactive,0.631 µM (active),1.26 µM (active)
CCNc1ncc2nc(-c3cccs3)c(=O)n(C[C@H]3CCCO3)c2n1,> 11.4,9.48,2.51 µM (active),18.7,–,> 9.22,> 46,inactive,–,inactive,–,–,inactive,inactive,inactive,–,–
CC(=O)NCCNc1ccnc(-c2ccccc2C)n1,> 11.4,12.2,3.98 µM (active),6.08,8.94,> 46,> 46,inactive,inactive,inactive,–,–,inactive,inactive,inactive,–,–
